GAA glycogen mod – alters human alpha-glucosidase cleavage of glycogen; recombinant GAA, glycogen substrate, Amplex Red glucose oxidase fluorescence; Potency, µM (series often up to 76.4 µM), for inactives: top-dose activity change, negative = inhibition, actives largely listed as inhibitors; hit rate 0.38% among 300,000;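 further: 0% = full enzyme reaction and -100% = no-enzyme basal signal; the screen sought inhibitors and activators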
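Recombinant human enzyme (4 nM); glycogen substrate; 37 C, 40 min, pH 5.0. Readout: coupled glucose oxidase/Amplex Red fluorescence.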
GALK inhibitor – galactokinase (human) inhibition; P51570; Purified GALK, Kinase-Glo residual ATP luminescence; Potency, µM (series often up to 57.5 µM), for inactives: at the top dose activity change, negative = inhibition, hits mostly inhibitors; hit rate 0.007% among 270,000
Target sequence (P51570 whole entry, looked up): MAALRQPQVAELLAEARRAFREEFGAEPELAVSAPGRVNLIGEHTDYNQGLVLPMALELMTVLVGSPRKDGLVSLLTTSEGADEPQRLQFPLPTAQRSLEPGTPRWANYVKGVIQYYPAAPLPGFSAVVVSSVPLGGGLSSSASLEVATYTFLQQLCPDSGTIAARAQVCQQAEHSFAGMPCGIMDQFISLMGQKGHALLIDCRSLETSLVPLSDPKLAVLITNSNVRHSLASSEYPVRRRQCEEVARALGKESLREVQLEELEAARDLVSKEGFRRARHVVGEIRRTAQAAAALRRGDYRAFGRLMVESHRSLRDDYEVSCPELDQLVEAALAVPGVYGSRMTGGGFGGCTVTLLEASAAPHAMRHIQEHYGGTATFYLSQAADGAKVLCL
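Human GALK (5 nM) with 35 uM ATP and 100 uM galactose in 20 mM HEPES pH 8.0, 5 mM MgCl2, 60 mM NaCl, 1 mM DTT, 0.01% BSA. After 1 h at room temperature, leftover ATP was read by Kinase-Glo Plus luminescence.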
PKM2 activator – activators of human pyruvate kinase M2; purified PKM2, Kinase-Glo ATP luminescence, activation; response scale: 0% is enzyme alone, no compound; Potency, µM (doses to about 57.5 µM), for inactives: top-dose activation, usual class: activators; hit rate 0.34% among 260,000; AID 1631; further: nearly all actives have a fitted effect of over 55% in size
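Purified hPK-M2 (>95%) run at intermediate activity with 0.1 mM ADP and 0.5 mM PEP in 50 mM imidazole pH 7.2, KCl, MgCl2; 1 h room temperature. ATP formed read by Kinase-Glo luminescence; normalized to uninhibited and no-enzyme controls.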
aGlu spleen mod – inhibitors or activators of human alpha-glucosidase in spleen homogenate; P10253; human spleen homogenate, 4-MU-alpha-glucoside fluorescence; Potency, µM (doses to about 79.9 µM), inactives show at the highest dose activity change, negative = inhibition, actives largely listed as inhibitors; hit rate 0.006% among 240,000;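 further: 0% = enzyme with vehicle and -100% = no enzyme basal signal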
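Compounds were titrated against alpha-glucosidase in spleen homogenate at pH 5.0, with 1 mM 4-methylumbelliferyl substrate for 40 min at 37 C. Reactions were quenched with pH 10 NaOH/glycine and fluorescence measured.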
GAA inhib – blocks human lysosomal alpha-glucosidase; P10253; purified human GAA, 4-MU-alpha-glucoside fluorescence; Potency, µM (titrated, usually from 76.9 µM), for inactives: top-dose activity change, negative = inhibition, hits mostly inhibitors; hit rate 0.005% among 200,000; AID 1466;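 further: plate controls were uninhibited enzyme wells for no effect and no-enzyme background for full effect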
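Fluorogenic assay: 4 nM human alpha-glucosidase with 400 uM 4-methylumbelliferyl-alpha-D-pyranoside in 50 mM citrate/phosphate, 0.005% Tween-20, pH 5.0, 20 min at room temperature. Compounds tested up to 77 uM; AC50 from Hill fits.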
* marks the source's active call; other numbers are inactive results; ? = inconclusive; . = no result shown; [ ] = remark or other dose. The list is not random: actives were taken first. Their share in the collection is about 0.63%. The call rests on the fitted dose curve; in most records, active means well fitted curve in the direction sought with a large enough effect; inconclusive means small, poorly fitted or top-dose-only effect, or another doubt; inactive means no such curve, though single readings can be large; an effect the other way counts as inactive or inconclusive. Unless noted, on the % scale 0 is the no-effect control and ±100 the full control effect; potency means the concentration at half of the fitted maximal effect.

SMILES	GAA glycogen mod	GALK inhibitor	PKM2 activator	aGlu spleen mod	GAA inhib
CC(C)c1ccc(NC(=O)c2cc3c(=O)[nH]c4ccccc4c3n2C)cc1	-4%[76.3 µM]	.	.	.	.
CCOC(=O)N1CCC(NC(=O)c2ccc3c(c2)N(Cc2ccc(F)cc2)C(=O)c2ccccc2S3=O)CC1 (centres undefined)	-12%[76.3 µM]	.	.	.	.
Cc1c(N=Cc2c(O)n(C)c(=O)c3ccccc23)c(=O)n(-c2ccccc2)n1C	-12%	2%	0%	-6%	?
O=C(CCl)N1CCN(S(=O)(=O)c2ccc3ccccc3c2)CC1	-7%[76.3 µM]	-2%	13µM*	.	.
CCOC(=O)c1cc2c(ccn2C)n1CC(=O)N1CCN(c2ccc(F)cc2)CC1	-2%	2%	4%	-7%	9%
CCC(C)(C)n1nnnc1C(c1cc2cc(C)cc(C)c2[nH]c1=O)N1CCN(C(=O)c2ccco2)CC1 (centres undefined)	-5%	2%	14µM*	-1%	10%
O=C(c1cccc2ccccc12)N1CCCCC1	-8%[76.3 µM]	0%	-5%	.	.
COC(=O)[C@@]1(Cc2ccc(F)cc2)[C@H]2c3cc(C(=O)N(C)C)n(Cc4ccc(C)o4)c3C[C@H]2CN1C(=O)c1ccccc1	.	.	7.1µM*	1%	.
NC(=O)N/N=C/c1coc2ccc(O)cc2c1=O	16µM*	2%	1%	3%	-26%
O=C(NC1(C(F)(F)F)Oc2ccccc2O1)N1CCCC1	7.9µM*	0%	4%	2%	-3%
Cc1nc(SCC(=O)c2ccccc2)c(C#N)c(-c2ccco2)c1C(=O)NCc1ccco1	9%	0%	25µM*	-2%	-3%
O=C(NNc1nc2ccccc2nc1C(F)(F)F)c1ccccc1	11µM*	0%	2%	-18%	-4%
COc1ccccc1CNc1ncnc2c1nnn2Cc1ccccc1	0%	10%	20µM*	-3%	?
CCOc1ccccc1OCc1nn2c(COc3ccccc3)nnc2s1	-7%	-2%	0%	-8%	2%
CC(=O)C1=C(C)NC(SCC(N)=O)=C(C#N)C1c1ccco1 (centres undefined)	12%	0%	12%	.	-3%
Cc1ccc(NNC(=O)c2c(F)cccc2Cl)cc1C	25µM*	-1%	0%	-2%	.
CCc1noc(-c2ccc(N3CCC(C)CC3)c([N+](=O)[O-])c2)n1	3%[76.3 µM]	.	.	.	.
CCOc1cc(/C=C2/C(=O)ON=C2C)ccc1OCc1ccccc1	19%	1%	-7%	5%	?
C(=Nc1cccc2c(N=Cc3ccco3)cccc12)c1ccco1	14µM*	1%	-1%	7%	2%
C=CCOc1cccc(CNc2ccc3[nH]c(=O)[nH]c3c2)c1	28µM*	8%	-4%	-1%	-2%
COc1ccc(-c2nc3cnccn3c2Nc2ccc3c(c2)OCO3)cc1	?	-2%	9%	-4%	-5%
CNc1nc2c3ccccc3n(C(C)=O)c2s1	25µM*	2%	-3%	5%	0%
N#CC1=C(N)Oc2cc(O)ccc2C1c1cccnc1 (centres undefined)	0%	9%	9%	-4%	-5%
Cc1cc(CN2CCN(c3cccc(C)c3C)CC2)cs1	-6%[76.3 µM]	.	.	.	.
O=C(NCc1ccccn1)C(=O)NCc1ccccn1	9%	-2%	4%	1%	5%
SMILES	GAA glycogen mod	GALK inhibitor	PKM2 activator	aGlu spleen mod	GAA inhib
CC(C)CCNC(=O)c1ccc2c(c1)N(Cc1ccccc1F)C(=O)c1ccccc1S2=O (centres undefined)	-13%[76.3 µM]	.	.	.	.
Cc1ccc(N2CCN(C(=O)c3cn(C)c4ccc(S(=O)(=O)N5CCC(C)CC5)cc4c3=O)CC2C)cc1 (centres undefined)	-17%[76.3 µM]	.	.	.	.
COc1cccc(NC(=O)Cn2c(=O)n(-c3ccc(C)cc3)c(=O)c3ccccc32)c1	4%[76.3 µM]	.	.	.	.
O=C(Nc1cccc(Cl)c1)c1ccc2ncsc2c1	-8%	.	.	.	.
COc1cccc(CNC(=O)C2CCN(S(=O)(=O)c3ccc(C)cc3)CC2)c1	-9%	-2%	.	.	.
CCCc1nc(NCc2ccccn2)c2nnn(Cc3ccccc3F)c2n1	-4%	-4%	4%	-4%	0%
S=C(c1ccc(-c2ccc(Br)cc2)o1)N1CCOCC1	-5%	0%	13µM*	3%	.
O=C(COc1ccccc1F)Nc1ccc2nc(SCC(=O)N3CCOCC3)sc2c1	-4%[76.3 µM]	.	.	.	.
CCN(C(=O)C1CCCN(c2ncnc3c2nc2n3CCCCC2)C1)c1cccc(C)c1 (centres undefined)	-5%[76.3 µM]	.	.	.	.
Cc1[nH]nc(SCC(=O)Nc2cccc(O)c2)c1[N+](=O)[O-]	4%	4%	10µM*	1%	3%
Cc1nnsc1C(=O)NNS(=O)(=O)c1ccccc1	28µM*	2%	0%	0%	1%
COC(=O)c1ccc(C(NC(=O)OCc2ccccc2)/C(I)=C/[C@@H](C)C(=O)NCc2ccc(C)o2)cc1 (some centres undefined)	.	.	14µM*	0%	.
CCOC(=O)c1c(C)[nH]c(C=Nc2ccc(OC)cc2)c1O	8.9µM*	0%	-4%	-2%	-4%
CS(=O)(=O)c1ccc2c(c1)sc1nc(=O)c(/C=C3/C=CC(=O)C(O)=C3)c(N)n12	8.9µM*	?	1%	-12%	?
CCN(CC(=O)Nc1ccc(OC)cc1)CC(=O)Nc1ccc(Br)cc1F	-10%	1%	-3%	.	-12%
Cn1c(=O)oc2cc(S(=O)(=O)Nc3ccccc3O)ccc21	-12%[76.3 µM]	-8%	14µM*	.	.
Cc1nc(NS(=O)(=O)c2ccccc2)sc1NC(=O)OC(C)C	28µM*	-2%	-4%	-7%	4%
Cc1c(Cl)cccc1N1C(N)=C(C#N)C(c2cc(CN3CCOCC3)cs2)C2=C1CCCC2=O (centres undefined)	-28%[76.3 µM]	.	.	.	.
Cc1cc(NC(=O)c2ccc(F)cc2)n(CCOC(=O)c2ccc(F)cc2)n1	6%	0%	0%	-2%	10%
CCOc1ccc(CCNC(=O)c2ccc(-c3nc(COc4ccc(C)cc4)c(C)o3)cc2)cc1	11%[76.3 µM]	.	.	.	.
COc1cc(/C=N/N(C)C)cc(Br)c1O	4.5µM*	3%	-2%	-4%	.

Screens from PubChem.
